{
  "source": "paper PMC4336329",
  "about": "(PLoS ONE, 2015)",
  "note": "Hit rate of the full screen: of about 310,000 compounds, about 14,000 (4.5%) showed an effect of 50% or more. Effects have a minus sign here. This excerpt belongs to a sample that is enriched for strong results.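 Further: peak tail current of the secondary pulse compared with the same well before compound.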",
  "data": [
    {"molecular_target": "human ether-à-go-go-related gene (hERG) potassium channel (human, UniProt Q12809)", "sequence (Q12809 whole entry, looked up)": "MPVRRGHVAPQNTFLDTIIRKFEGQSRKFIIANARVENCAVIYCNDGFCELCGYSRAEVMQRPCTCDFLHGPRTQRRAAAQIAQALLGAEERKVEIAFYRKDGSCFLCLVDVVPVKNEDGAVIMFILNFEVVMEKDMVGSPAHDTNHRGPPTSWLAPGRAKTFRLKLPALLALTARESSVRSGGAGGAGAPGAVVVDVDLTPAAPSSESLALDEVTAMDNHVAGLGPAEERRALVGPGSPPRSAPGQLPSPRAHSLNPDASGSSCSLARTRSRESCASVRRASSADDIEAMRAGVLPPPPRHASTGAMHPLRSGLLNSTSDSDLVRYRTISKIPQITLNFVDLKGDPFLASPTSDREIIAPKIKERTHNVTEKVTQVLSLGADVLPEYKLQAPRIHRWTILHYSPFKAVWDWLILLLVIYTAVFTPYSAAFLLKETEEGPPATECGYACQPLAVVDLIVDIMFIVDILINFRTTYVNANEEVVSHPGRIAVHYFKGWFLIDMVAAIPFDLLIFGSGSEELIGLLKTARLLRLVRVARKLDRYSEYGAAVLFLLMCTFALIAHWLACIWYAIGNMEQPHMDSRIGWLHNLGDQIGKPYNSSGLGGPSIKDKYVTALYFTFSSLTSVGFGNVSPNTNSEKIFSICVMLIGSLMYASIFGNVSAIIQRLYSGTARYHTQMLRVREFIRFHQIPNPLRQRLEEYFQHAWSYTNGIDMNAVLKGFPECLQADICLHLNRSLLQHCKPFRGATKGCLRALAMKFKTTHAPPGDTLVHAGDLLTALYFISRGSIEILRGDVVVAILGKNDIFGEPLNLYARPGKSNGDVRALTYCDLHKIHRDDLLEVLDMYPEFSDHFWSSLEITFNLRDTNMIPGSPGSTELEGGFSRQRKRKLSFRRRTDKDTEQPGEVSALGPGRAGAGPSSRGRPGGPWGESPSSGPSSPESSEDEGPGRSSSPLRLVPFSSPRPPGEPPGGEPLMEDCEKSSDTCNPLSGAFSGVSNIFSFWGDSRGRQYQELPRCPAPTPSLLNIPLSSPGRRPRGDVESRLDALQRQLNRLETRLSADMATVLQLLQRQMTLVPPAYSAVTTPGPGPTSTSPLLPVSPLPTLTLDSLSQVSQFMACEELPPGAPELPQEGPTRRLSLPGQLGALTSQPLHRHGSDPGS", "assay": "primary screen, population patch clamp on CHO cells stably expressing hERG; higher = less effect of the substance", "units": {"hERG current change (%, negative = inhibition) at 10uM": "%"}, "values": [
      {"smiles": "CCOc1ccc(N2Cc3ccccc3C2)cc1", "hERG current change (%, negative = inhibition) at 10uM": -2.48},
      {"smiles": "CC(OC(=O)CCc1nc2ccccc2[nH]c1=O)c1ccccc1", "note": "(stereo not shown)", "hERG current change (%, negative = inhibition) at 10uM": -5.1},
      {"smiles": "CC(Sc1nnnn1-c1ccccc1)C(=O)Nc1ccc(Cl)cn1", "note": "(stereo not shown)", "hERG current change (%, negative = inhibition) at 10uM": -54.2},
      {"smiles": "Cc1ccc(N2C(=O)CC(Sc3ncn[nH]3)C2=O)cc1C", "note": "(stereo not shown)", "hERG current change (%, negative = inhibition) at 10uM": 14.2},
      {"smiles": "CCOc1ccc(C(=O)Nc2ccc(N3CCN(C)CC3)cc2)cc1[N+](=O)[O-]", "hERG current change (%, negative = inhibition) at 10uM": -57.3},
      {"smiles": "CCOC(=O)N1CCN(C(=O)c2c[nH]c3ccc(S(=O)(=O)N(C)c4ccccc4C)cc3c2=O)CC1", "hERG current change (%, negative = inhibition) at 10uM": -1.1},
      {"smiles": "NC(=O)C1CCN(CC(=O)Nc2ccccc2Sc2ccc(Cl)cc2)CC1", "hERG current change (%, negative = inhibition) at 10uM": -53.7},
      {"smiles": "CC1CCN(c2nc(-c3cccnc3)nc3scc(-c4ccccc4)c23)CC1", "hERG current change (%, negative = inhibition) at 10uM": 15.4},
      {"smiles": "CCOc1ccc(NC(=O)CN(C)C(=O)c2ccc(N3CCCC3)c([N+](=O)[O-])c2)cc1OCC", "hERG current change (%, negative = inhibition) at 10uM": -49.1},
      {"smiles": "Cc1ccccc1C(=O)N1CCCC(N2CCN(Cc3ccc4c(c3)OCO4)CC2)C1", "note": "(stereo not shown)", "hERG current change (%, negative = inhibition) at 10uM": -11.7},
      {"smiles": "O=C(O)CC[N+](=O)[O-]", "hERG current change (%, negative = inhibition) at 10uM": 15.3},
      {"smiles": "CCc1ccc(NC(=O)C2CCCN(S(C)(=O)=O)C2)cc1", "note": "(stereo not shown)", "hERG current change (%, negative = inhibition) at 10uM": 21.3},
      {"smiles": "CC(C)CC(=O)Nc1ccnn1C1CCN(C(=O)c2ccc(Cl)cc2F)CC1", "hERG current change (%, negative = inhibition) at 10uM": -30.4},
      {"smiles": "C=CC1CN2CCC1CC2[C@@H](OC(=O)c1ccc(OC)cc1)c1ccnc2ccccc12", "note": "(stereo partly shown)", "hERG current change (%, negative = inhibition) at 10uM": -37.3},
      {"smiles": "COC(=O)c1sccc1NC(=O)Nc1cc(OC)ccc1OC", "hERG current change (%, negative = inhibition) at 10uM": -57.4},
      {"smiles": "CC1NC(=O)N(C)[C@@H]2NC(=O)N(C)C(c3ccc([N+](=O)[O-])cc3)[C@@H]12", "note": "(stereo partly shown)", "hERG current change (%, negative = inhibition) at 10uM": 7.29},
      {"smiles": "COc1ccc(CCNCc2ccc(OCc3ccc(Cl)nc3)c(OC)c2)cc1OC.Cl", "hERG current change (%, negative = inhibition) at 10uM": -63.3},
      {"smiles": "CC1C=CCC2C(=O)N(c3ccc(Cl)cc3O)C(=O)C12", "note": "(stereo not shown)", "hERG current change (%, negative = inhibition) at 10uM": -2.47},
      {"smiles": "O=C(NCC(O)c1ccc([N+](=O)[O-])cc1)C(c1ccccc1)c1ccccc1", "note": "(stereo not shown)", "hERG current change (%, negative = inhibition) at 10uM": -46.2},
      {"smiles": "Cc1nnc(SCC(=O)Nc2ccc([N+](=O)[O-])cc2)n1CC1CCCO1", "note": "(stereo not shown)", "hERG current change (%, negative = inhibition) at 10uM": -55.5},
      {"smiles": "CCN(CC)Cc1c(O)ccc2c(=O)c(-c3ccccc3)coc12.Cl", "hERG current change (%, negative = inhibition) at 10uM": -1.91},
      {"smiles": "CCN1CCN(C(c2cccs2)C(C)NC(=S)NC2CCCCC2)CC1", "note": "(stereo not shown)", "hERG current change (%, negative = inhibition) at 10uM": -60.8},
      {"smiles": "O=C1CCCN1CC1CCCN(Cc2nc(COc3ccccc3)no2)C1", "note": "(stereo not shown)", "hERG current change (%, negative = inhibition) at 10uM": 28.6},
      {"smiles": "COc1ccc(C(=O)c2c3ccc(OC)cc3[n+]([O-])n2Cc2ccc(C(N)=O)cc2)cc1", "hERG current change (%, negative = inhibition) at 10uM": -42},
      {"smiles": "CCN(CC)S(=O)(=O)c1ccc(C)c(NC(=O)CNCc2ccccc2OC)c1.O=C(O)C(=O)O", "hERG current change (%, negative = inhibition) at 10uM": -37.7},
      {"smiles": "CC(CCc1ccccc1)NC(=O)CN1CCN(c2ccc(O)cc2)CC1", "note": "(stereo not shown)", "hERG current change (%, negative = inhibition) at 10uM": -37.1},
      {"smiles": "Nc1c(CO)nnn1-c1ccccc1", "hERG current change (%, negative = inhibition) at 10uM": 4.7},
      {"smiles": "CCOc1ccc(NC(=O)CN2CCN(S(=O)(=O)c3ccc(Cl)cc3)CC2)cc1", "hERG current change (%, negative = inhibition) at 10uM": -9.26},
      {"smiles": "COCCNCCCCOc1ccccc1-c1ccccc1.O=C(O)C(=O)O", "hERG current change (%, negative = inhibition) at 10uM": -27.5},
      {"smiles": "Cc1cc(C)c(NC(=O)c2cn3c4c(c(N5CCN(C)CC5)c(F)cc4c2=O)OCC3C)c(C)c1", "note": "(stereo not shown)", "hERG current change (%, negative = inhibition) at 10uM": -51.7},
      {"smiles": "COc1ccccc1N1CCN(C(=O)CN(c2ccc(C)c(C)c2)S(C)(=O)=O)CC1", "hERG current change (%, negative = inhibition) at 10uM": -6.02},
      {"smiles": "O=C(O)CCCC(=O)Nc1nc2n(n1)C(c1ccc(F)cc1)CC(c1ccc(Cl)cc1)N2", "note": "(stereo not shown)", "hERG current change (%, negative = inhibition) at 10uM": -0.46},
      {"smiles": "O=C(c1cc2sccc2n1Cc1ccccc1)N1CCN(c2nc3ccccc3s2)CC1", "hERG current change (%, negative = inhibition) at 10uM": -17},
      {"smiles": "Cc1cc(C)n(-c2ccc(NC(=O)C3CCN(Cc4ccc(C)o4)CC3)cc2)n1", "hERG current change (%, negative = inhibition) at 10uM": -16.6},
      {"smiles": "CCCN1CCc2c(sc(NC(=O)CCS(=O)(=O)c3ccccc3)c2C(N)=O)C1.Cl", "hERG current change (%, negative = inhibition) at 10uM": -27.3},
      {"smiles": "CCC(Sc1nc2ccncc2[nH]1)C(=O)Nc1cc(Cl)ccc1C", "note": "(stereo not shown)", "hERG current change (%, negative = inhibition) at 10uM": -44.3},
      {"smiles": "Cc1ccc(CNC(=O)c2ccc(Cn3cc(-c4ccc(C)cc4)nc3-c3ccncc3)cc2)cc1", "hERG current change (%, negative = inhibition) at 10uM": 5.94},
      {"smiles": "COc1ccccc1N1CCN(S(=O)(=O)c2ccc(-n3cnnn3)cc2)CC1", "hERG current change (%, negative = inhibition) at 10uM": -72},
      {"smiles": "C[C@]12C(=O)N(c3ccc(Cl)cc3)C(=O)N1[C@@H]1c3ccccc3OC[C@@H]1[C@H]2c1ccccc1", "hERG current change (%, negative = inhibition) at 10uM": 8.19},
      {"smiles": "CNC(=O)c1c(NC(NC(=O)c2ccco2)C(=O)c2ccc(Cl)cc2)sc2c1CCCC2", "note": "(stereo not shown)", "hERG current change (%, negative = inhibition) at 10uM": -20.3},
      {"smiles": "CC(C)(C)c1ccc(C(=O)NCc2ccc(Cl)cc2)cc1", "hERG current change (%, negative = inhibition) at 10uM": 12.6},
      {"smiles": "Cc1ccsc1C(=O)N1CCN(c2ncc(C(F)(F)F)cc2Cl)CC1", "hERG current change (%, negative = inhibition) at 10uM": -21},
      {"smiles": "CN(CC(=O)Nc1ccc(Cl)c(S(=O)(=O)N2CCOCC2)c1)C(=O)c1cccs1", "hERG current change (%, negative = inhibition) at 10uM": -44.2}
    ]}
  ]
}
